According to PubChem BioAssay (NCATS):
Results filed as inconclusive are left out. Some compounds were tested as several samples or in several runs, with calls that do not always agree. Active and inactive are the calls of the source. Calls come from the whole dose curve; as a rule, active = well fitted curve in the direction sought with a large enough effect; inconclusive = small, poorly fitted or top-dose-only effect, or another doubt; inactive = no such curve, though single readings can be large; an effect the other way counts as inactive or inconclusive.

Legend:
MKL-1 = experiment: qHTS assay to identify novel small-molecules to repurpose for Merkel cell carcinoma treatment (AID 1296009); details: MCC and control cell lines, CellTiter-Glo viability, 72 h; series mostly up to 46 µM; note: nearly all actives have a fitted effect of over 60% in size
Outline: (§1)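 Cells exposed to NPC (8-point) and MIPE (11-point) compound dilutions for 72 hr at 37 degree celsius; viability read by CellTiter-Glo luminescence, normalized to no-cell and DMSO in-plate controls.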

MKL-2 = experiment: as above; details: MCC and control cell lines, CellTiter-Glo viability, 72 h; series mostly up to 46 µM
Outline: as §1

UISO = experiment: as above; details: MCC and control cell lines, CellTiter-Glo viability, 72 h; series mostly up to 46 µM
Outline: as §1

WaGa = experiment: as above; details: MCC and control cell lines, CellTiter-Glo viability, 72 h; series mostly up to 46 µM
Outline: as §1

C33A = experiment: Primary qHTS to identify gynecologic anti-cancer compounds using libraries of approved drugs and bioactive compounds (AID 1345084); details: Gynecologic cancer cell panel viability, ATPlite luminescence, 48 h; series mostly up to 57.5 µM; note: nearly all actives have a fitted effect of over 55% in size
Outline: (§2)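 48 h compound exposure at 37 C, 5% CO2; five-point qHTS. ATPlite luminescence readout of cell ATP.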

HeLa = experiment: as above; details: Gynecologic cancer cell panel viability, ATPlite luminescence, 48 h; series mostly up to 57.5 µM
Outline: as §2

CASKI = experiment: as above; details: Gynecologic cancer cell panel viability, ATPlite luminescence, 48 h; series mostly up to 57.5 µM
Outline: as §2

Es-2 = experiment: as above; details: Gynecologic cancer cell panel viability, ATPlite luminescence, 48 h; series mostly up to 57.5 µM
Outline: as §2

CAOV3 = experiment: as above; details: Gynecologic cancer cell panel viability, ATPlite luminescence, 48 h; series mostly up to 57.5 µM
Outline: as §2

NIH3T3 = experiment: qHTS assay to identify novel small-molecules to repurpose for Merkel cell carcinoma treatment (AID 1296009); details: MCC and control cell lines, CellTiter-Glo viability, 72 h; at 44.8 µM (top of the series) unless noted; note: nearly all actives have a fitted effect of over 60% in size
Outline: as §1

Measured: Potency
Potency is the fitted concentration of half-maximal effect.

O=[N+]([O-])c1ccc(O)c2ncccc12
active: MKL-1 3.76 µM | MKL-2 2.66 µM | UISO 7.5 µM | WaGa 7.5 µM | C33A 15.8 µM
inactive: HeLa

CC(C)(C)c1cc(C=O)cc(C(C)(C)C)c1O
not listed: CAOV3 | NIH3T3
inactive: all other assays above

COC(=O)c1cc(Cl)ccc1NS(=O)(=O)C(F)(F)F
active: CAOV3 25.1 µM
inactive: MKL-1 | MKL-2 | UISO | WaGa | CASKI

CC(=O)O[C@@H]1C(=O)O[C@@H]2[C@H]1OC(=O)[C@@H]2OC(C)=O
not listed: CAOV3 | NIH3T3
inactive: all other assays above

O=C(Nc1ccc(Cl)cc1)Nc1ccc(Cl)c(C(F)(F)F)c1
active: MKL-1 21.1 µM | MKL-2 7.5 µM | UISO 10.6 µM | WaGa 26.6 µM | C33A 17.8 µM | Es-2 28.2 µM | HeLa 14.1 µM

CCOCCn1c(C2CCN(CCc3ccc(C(C)(C)C(=O)O)cc3)CC2)nc2ccccc21
not listed: CAOV3 | NIH3T3
inactive: all other assays above

O=[N+]([O-])c1cncn1CCN1CCOCC1
not listed: CAOV3 | NIH3T3
inactive: all other assays above

O=C(O)CNC(=O)CNC(=O)CNC(=O)CSC(=O)c1ccccc1
not listed: C33A | CAOV3 | NIH3T3
inactive: all other assays above

Cc1cccc(OCC(O)CNC(C)(C)C)c1C (centres undefined)
not listed: CAOV3 | NIH3T3
inactive: all other assays above

Cc1cnc(NS(=O)(=O)c2ccc(N)cc2)nc1
not listed: CAOV3 | NIH3T3
inactive: all other assays above

Brc1ccccc1-c1ccccc1
not listed: CAOV3 | NIH3T3
inactive: all other assays above

C=C(C)C(=O)OCC(O)CO (centres undefined)
not listed: CASKI | CAOV3 | NIH3T3
inactive: all other assays above

Cc1ncc(CO)c(CO)c1O
not listed: CAOV3 | NIH3T3
inactive: all other assays above

CCOC(=O)c1ccc(OCCN2C[C@H](O)[C@@H](O)[C@H](O)[C@H]2CO)cc1
not listed: CAOV3 | NIH3T3
inactive: all other assays above

CC(C)(C)C(O)/C=C/c1ccc2c(c1)OCO2 (centres undefined)
not listed: CAOV3 | NIH3T3
inactive: all other assays above

CCCCCCCCCCCCCC[N+](C)(C)C
active: MKL-1 1.19 µM | MKL-2 1.19 µM | UISO 2.37 µM | WaGa 1.33 µM | CASKI 3.16 µM | Es-2 14.1 µM

COc1ccc2cc(C=O)ccc2c1
not listed: CAOV3 | NIH3T3
inactive: all other assays above

CO[C@@H]1[C@@H](OC)[C@H](C)[C@@](O)(CC(=O)O)O[C@H]1[C@H](C)[C@H]1O[C@@]2(CC[C@@](C)([C@H]3CC[C@@](C)([C@@H]4O[C@@H]([C@H]5O[C@](C)(O)[C@H](C)C[C@@H]5C)C[C@@H]4OC4C[C@H](OC)[C@@H](OC)[C@H](C)O4)O3)O2)C[C@H](O)[C@H]1C (some centres undefined)
active: MKL-1 0.376 µM | MKL-2 0.211 µM | UISO 0.596 µM | WaGa 0.335 µM | CAOV3 14.1 µM | Es-2 10 µM

CCc1cccc2c(CCO)c[nH]c12
not listed: CAOV3 | NIH3T3
inactive: all other assays above

CCOC(=O)C(O)c1ccccc1 (centres undefined)
not listed: CAOV3 | NIH3T3
inactive: all other assays above

Cc1c(N)cccc1C(F)(F)F
not listed: CAOV3 | NIH3T3
inactive: all other assays above

O=C(Nc1ccc(Cl)cc1)Nc1ccc(Cl)c(Cl)c1
active: MKL-1 18.8 µM | MKL-2 5.96 µM | UISO 10.6 µM | WaGa 21.1 µM
inactive: CASKI

CC1c2ccccc2CN1NC(=O)c1ccc(Cl)c(S(N)(=O)=O)c1 (centres undefined)
not listed: CAOV3 | NIH3T3
inactive: all other assays above

Cc1cc(C(C)(C)C)c(O)c(C(C)(C)C)c1
not listed: CAOV3 | NIH3T3
inactive: all other assays above

Cc1cccc(N(C)C(=S)Oc2ccc3c(c2)CCC3)c1
not listed: WaGa | NIH3T3
inactive: all other assays above

CC(=O)OCC(=O)[C@@]1(O)CCC2C3CCC4=CC(=O)CC[C@]4(C)C3[C@@H](O)C[C@@]21C (some centres undefined)
not listed: CAOV3 | NIH3T3
inactive: all other assays above

CCN1C(=O)c2ccccc2C1Nc1ccc(OCCN2CCCCC2)cc1 (centres undefined)
not listed: CAOV3 | NIH3T3
inactive: all other assays above

COc1cc(C(=O)OC(COCCC(C)C)CN2CCOCC2)cc(OC)c1OC (centres undefined)
not listed: CAOV3 | NIH3T3
inactive: all other assays above

COCCOCC(OC)OC
not listed: CAOV3 | NIH3T3
inactive: all other assays above

CC(=O)N(CC(=O)N(C)C)c1ccccc1
not listed: CASKI | CAOV3 | NIH3T3
inactive: all other assays above

OC1(c2ccc(Cl)c(C(F)(F)F)c2)CCN(CCCC(c2ccc(F)cc2)c2ccc(F)cc2)CC1
active: MKL-1 7.5 µM | MKL-2 5.31 µM | UISO 10.6 µM | WaGa 15 µM
25.1 µM (active) and inactive: Es-2 | HeLa

CC(=O)O[C@@H]1CC2C3CCc4cc(OC(=O)c5ccccc5)ccc4C3CCC2(C)[C@H]1OC(C)=O (some centres undefined)
not listed: CAOV3 | NIH3T3
inactive: all other assays above

CC1CC(=O)NN=C1c1ccc(NCC(C)(C)NCC(O)COc2cc(Cl)ccc2C#N)cc1 (centres undefined)
not listed: C33A | NIH3T3
inactive: all other assays above

Nc1cccc2c(N)cccc12
inactive: Es-2 | HeLa
active: MKL-1 6.11 µM | MKL-2 1.93 µM | UISO 10.9 µM | WaGa 19.3 µM

CCCCC(CC)CNC(=O)CC(C)OC(=O)CCC(=O)O (centres undefined)
not listed: CAOV3 | NIH3T3
inactive: all other assays above

CC(C)(C)C(=O)OCOC(=O)C1N2C(=O)CC2S(=O)(=O)C1(C)C (centres undefined)
not listed: CAOV3 | NIH3T3
inactive: all other assays above

CCOC(=O)C1=C(C)NC(C)=C(C(=O)OCC)C1c1ccccc1/C=C/C(=O)OC(C)(C)C
inactive: Es-2 | HeLa
active: MKL-1 26.6 µM | MKL-2 21.1 µM | UISO 26.6 µM | WaGa 23.7 µM

COc1c(C)c2c(c(O)c1C/C=C(\C)CCC(=O)OCCN1CCOCC1)C(=O)OC2
inactive: MKL-1 | MKL-2 | WaGa

O=C(OCCN1CCOCC1)c1cccnc1Nc1cccc(C(F)(F)F)c1
not listed: WaGa | NIH3T3
inactive: all other assays above

CC(=O)Nc1ccn(C2COC(COC(=O)c3ccccc3)O2)c(=O)n1 (centres undefined)
inactive: MKL-1 | MKL-2 | C33A | CASKI | HeLa

CC(C)Cc1ccc(C(C)C(=O)OCc2ccccn2)cc1 (centres undefined)
not listed: MKL-2 | NIH3T3
inactive: all other assays above

CC[N+](CC)(CC)CCOC(=O)C(C1CCCC1)C1CCCC1
active: MKL-1 11.9 µM | MKL-2 5.96 µM | WaGa 9.44 µM
inactive: C33A | CAOV3 | Es-2 | HeLa

CCCCCCCCCCCCCCCCCCNC(=O)OC1CCN(C(=O)OC[C@H](COC(=O)N(Cc2cccc[n+]2CC)C(=O)c2ccccc2OC)OC)CC1
active: MKL-1 11.9 µM | MKL-2 2.66 µM | UISO 6.68 µM | CAOV3 15.8 µM | CASKI 15.8 µM

CC(C)(c1ccc(O)cc1)c1ccc(O)cc1
not listed: UISO | WaGa | NIH3T3
inactive: all other assays above

Oc1cccc2[nH]ccc12
active: UISO 26.6 µM
not listed: WaGa | NIH3T3
inactive: all other assays above

CCOC(=O)c1cc(=O)c2c(OCC(COc3cccc4oc(C(=O)OCC)cc(=O)c34)OC(=O)[C@@H](N)CCCCN)cccc2o1
not listed: MKL-2 | WaGa
inactive: all other assays above
